# Screens deposited in PubChem by National Center for Advancing Translational Sciences (NCATS).
# Only some compounds are listed: those with a hit (about 6.1% of all), similar ones and a draw of the others.
# D3 ag – activates the human D3 dopamine receptor; P35462; D3R DiscoveRx beta-arrestin cells, luminescence, 90 min; max activation, %; actives 0.58% (n = 410,000); in the data active = max activation above about 30%; also: 0% is about no effect
#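 Cells at 1500/well, incubated overnight, then treated with pinned compounds (dopamine as control) for 90 min at 37 degrees C. DiscoveRx reagent added for 30 - 60 minutes at room temperature; luminescence read.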
# D1 agonist – activates the human D1 dopamine receptor; actives 1% (n = 360,000); P21728; activation, % at 2 µM; AID 504660; HEK293 T-REx D1 cells, calcium flux, agonist mode; in the data active = activation above about 30%; also: 0% is about no effect
#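 Tetracycline-induced HEK293 TREx D1 cells, force-coupled to calcium signalling, were dye-loaded with a no-wash calcium kit. Compound was pin-added after a 10 s baseline. Fluorescence was read kinetically at 1 cycle/s for 180 s, with calcium rises flagged as agonism.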
# D1 antagonist – blocks dopamine activation of the human D1 receptor; P21728; HEK293 TREx D1 cells, calcium flux, dopamine EC80; hits give low values; activity change, negative = inhibition, % at 10 µM; actives 3.2% (n = 360,000); in the data active = activity change below about -30%; also: % is scaled to controls: 0 for no effect and ±100 for the full control effect
#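 Inducible Hek293 Trex D1 cells (tetracycline, overnight, 30 C). Calcium dye 30–90 min RT. Antagonist mode: EC80 dopamine added after 180 s compound read.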
# D1 potentiator – potentiators of human D1 dopamine receptor. HEK293 TREx D1 cells, calcium flux, dopamine EC20 potentiation. potentiation, % at 10 µM. actives 0.036% (n = 360,000). AID 504651; in the data active = potentiation above about 30%; also: 0% is about no effect
# ERG-DNA inh – ERG Ets/DNA interaction inhibition; P11308; fluorescence polarization, His-ERG Ets domain / labelled DNA; Potency, µM (series often up to 76.9 µM), inactives show at the top dose FP activity, negative = inhibition, actives largely listed as inhibitors; actives 0.028% (n = 370,000); active = well fitted inhibition curve with a large enough effect in the polarisation, with a control signal flat; inconclusive = small, poorly fitted or top-dose-only effect, or effect the other way, or a change in a side signal; inactive = no such curve, though single readings can be large or run the other way; the % refers to the polarisation;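 also: polarization taken with two DNA probes labelled with fluorescein and Texas red; potency is read from the fitted curve at half-maximal effect; % of control where 0% means no effect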
# Target sequence (P11308 whole entry, looked up, the tested form may be a part): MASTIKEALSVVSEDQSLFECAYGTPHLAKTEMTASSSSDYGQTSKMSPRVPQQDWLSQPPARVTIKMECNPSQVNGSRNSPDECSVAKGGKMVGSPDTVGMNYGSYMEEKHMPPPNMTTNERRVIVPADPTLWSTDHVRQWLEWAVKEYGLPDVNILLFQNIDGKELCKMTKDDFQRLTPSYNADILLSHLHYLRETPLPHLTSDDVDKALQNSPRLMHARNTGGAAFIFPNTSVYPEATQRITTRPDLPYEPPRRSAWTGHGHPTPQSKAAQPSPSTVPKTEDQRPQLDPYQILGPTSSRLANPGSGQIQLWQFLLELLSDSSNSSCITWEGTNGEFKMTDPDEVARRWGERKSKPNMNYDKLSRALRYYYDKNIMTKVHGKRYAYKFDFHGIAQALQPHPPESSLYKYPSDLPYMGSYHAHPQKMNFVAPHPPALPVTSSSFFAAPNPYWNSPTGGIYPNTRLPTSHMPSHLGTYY
#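 His-tagged ERG Ets domain (1 uM in the protein solution; 300mM KCl, 50mM Tris-HCl, 1mM EDTA, 1mM DTT, pH 7.5) received compound, then a probe mix of 5 nM fluorescein-DNA and 100nM Texas-615-DNA. Fluorescence polarization was read for both dyes.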
# DRD3 antagonist – D3 dopamine receptor (human) antagonism. P35462. actives 2.5% (n = 360,000). max response, negative = inhibition, %. D3R cells, DiscoveRx beta-arrestin luminescence, antagonist mode; hits give low values. AID 652054; in the data active = max response below about -50%; inconclusive = no clear call, values can overlap the other calls; also: % is scaled to controls: 0 for no effect and ±100 for the full control effect
#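 Cells expressing the human receptor were seeded at 1500 cells/well, incubated overnight at 37 degrees C in 5% CO2, then exposed to library compounds with dopamine controls for 90 minutes at 37 degrees C before luminescent detection.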
# * = called active by the depositor; ? = inconclusive; nt = no result shown; ! = a repeat was not active.
SMILES,D3 ag,D1 agonist,D1 antagonist,D1 potentiator,ERG-DNA inh,DRD3 antagonist
Cc1ccc(S(=O)(=O)N2CCN(C(=O)c3ccnn3C)CC2)cc1C,-1,1,-34*,-5,1%,-1
CCOc1ccc(C(=O)CCC(=O)NNC(=O)CCN2CCN(c3ccccc3)CC2)cc1,-4,nt,nt,nt,1%,-63*
O=C(C[n+]1cccc(CNC(=O)c2ccc(OC(F)F)cc2)c1)Nc1ccccc1Cl,-6,1,-32*,-2,-2%,-17
CNc1cc(C)c(C#N)c2nc3ccccc3n12,-10,4,11,5,11%,-3
CC(C)CCNCC(O)CON=C1c2ccccc2-c2ccccc21 (stereo not given),-1,50*,8,4,-5%,8
CCCCCCC(=O)NCC(=O)OCC(=O)c1ccccc1,-6,1,-7,2,2%,-19
Cc1nnc(C)n1/N=C/c1c(O)ccc2ccccc12,3,2,-7,-1,3%,16
Cc1cc2nc3ccc(N(C)C)cc3nc2cc1N,2,nt,nt,nt,?,?
Cc1[nH]n(-c2ccccc2)c(=O)c1/C=N/c1ccccn1,7,1,5,-3,-4%,0
COc1cc(/C=C(\C#N)C(=O)Nc2ccc3c(c2)OCCO3)ccc1O,3,41*,3,0,-6%,1
CCNc1ccccc1CP(=O)(c1ccccc1)c1ccccc1O (stereo not given),-7,35*,-1,-6,?,0
CCC(CC)c1nn2c(=O)cc(COc3ccc(NC(=O)c4cccc(Cl)c4)cc3)nc2s1,2,3,5,-3,-6%,nt
CCCN(C(=O)c1ccc2c(SCC(=O)O)c3c(nc2c1)CCC3)c1cccc(C)c1,3,0,-39*,-5,-4%,7
CCOC(=O)C1=C(O)/C(=C\c2cc(C)n(-c3ccccc3F)c2C)N=C1C,-4,4,0,-4,20%,-14
Cc1ccc(C)c(NC(=O)c2ccccc2NS(=O)(=O)c2cc([N+](=O)[O-])ccc2C)c1,1,28,-50*,-11,5%,-1
COc1ccnc(CSC(N)=Nc2cccc(C(F)(F)F)c2)c1,-23,5,-27,-6,2%,-51*
Cc1cc(Br)cn2c(Cc3ccsc3)c(-c3ccc(F)cc3)nc12,1,nt,nt,nt,nt,11
COc1cccc2oc3ccc(C#CC4(N)CCCCC4)cc3c(=O)c12,-16,5,-6,7,-15%,-5
COc1ccc(-c2cn3cccnc3n2)cc1NC(=O)c1ccc(Br)o1,5,6,-22,-5,9%,-12
CN1CCC(NC(=O)c2cc(-c3cccc(Br)c3)nc3ccccc23)CC1,0,38*,-35*,-10,-6%,-28
Cc1ccc(N(CC(=O)N/N=C/c2cc(C)n(-c3ccccc3C)c2C)S(C)(=O)=O)cc1,-18,0,-30*,-9,0%,-19
CCOc1ccccc1NC(=S)N1CCN(c2ccc(O)cc2)CC1,2,10,-5,0,-6%,7
O=C(CCNS(=O)(=O)c1ccccc1)N1CCCCCCC1,5,2,-2,-5,2%,8
CC(C)(C)OC(=O)N1CCC(c2c(C(=O)N3CCN(C(=O)c4ccco4)CC3)cnn2-c2cccc(Cl)c2)CC1,4,1,14,-11,9%,-8
O=C(c1ccc(OC2CCN(CCc3ccccc3)CC2)cc1)N1CCC[C@H]1CO,-21,0,-79*,-5,14%,-18
SMILES,D3 ag,D1 agonist,D1 antagonist,D1 potentiator,ERG-DNA inh,DRD3 antagonist
Cc1nn(C)c(Cl)c1CN1CCCC(CO)(Cc2cccc(Cl)c2)C1 (stereo not given),4,11,-33*,-4,3%,11
CCCc1cc(C(=O)OCC(=O)N(CCC)c2c(N)n(Cc3ccccc3)c(=O)[nH]c2=O)sc1C,19,24,61,40*,5%,-14
CCOc1c(Cl)cc(C(=O)NCCN2CCCCC2)cc1Cl,-52,6,1,-17,-3%,-73*
CSC1=N/C(=C\c2ccc(Cl)cc2)C(=O)N1N(C)C,10,9,-5,-4,12%,7
OC(COc1ccc(F)cc1Cl)CN1CCC(Cc2ccccc2)CC1 (stereo not given),-20,61*,-72*,-7,7%,-79*
O=C1OC(c2ccccc2)=C/C1=C/N1CCOCC1,-7,0,1,6,nt,-55*
O=C(Nc1cnn(Cc2c(Cl)cccc2Cl)c1)C(c1ccccc1)c1ccccc1,4,4,7,-1,13%,-15
Cc1[nH]n(-c2ccc([N+](=O)[O-])cc2)c(=O)c1C=NCC1CCCO1 (stereo not given),-8,1,-2,4,-15%,-15
CCN1CCN(C(CNS(=O)(=O)c2ccc(OC)c(C)c2)c2cccnc2)CC1 (stereo not given),0,2,15,-3,-6%,11
CC(C)CCn1c(/C=C/c2ccccc2)nc2ccccc21,-9,10,-32*,-5,7%,nt
O=C(CCC1CCCCC1)NCCN1C2=NC[C@H](Cc3ccc(O)cc3)N2C[C@H]1Cc1ccc(O)cc1,-47,5,17,4,2%,?
CN(C)CCC(c1ccc(Br)cc1)c1ccccn1 (stereo not given),-49,3,-11,-2,-5%,5
c1ccc(CCN2CN(CCCN3CCOCC3)c3nc4ccccc4n3C2)cc1,5,1,-4,0,-9%,14
COc1cc(/C=C/CN2CCN(CCC(C)C)C(CCO)C2)ccc1O (stereo not given),-14,1,17,-6,-1%,1
O=C(Nc1cccs1)Nc1ccc(Br)cc1F,0,17,-32*,1,-3%,4
C=C(C)COc1cc2oc(=O)c(CC(=O)N3C[C@H]4C[C@@H](C3)c3cccc(=O)n3C4)c(C)c2cc1Cl,33*,0,-7,0,3%,-21
Cc1cc(OCC(=O)N2CCCCCC2)ccc1[N+](=O)[O-],7,5,8,-5,8%,8
Cc1ccsc1/C=N\NC(=O)c1cc(C(C)(C)C)[nH]n1,-16,0,-39*,-8,-16%,-67*
COc1cc(-c2nc(-c3cccc(C)c3)no2)cc(OC)c1OC,58*,2,-9,6,nt,40
Cc1cccc(NC(=S)NC2CC3CCCC(C2)N3Cc2ccco2)c1 (stereo not given),-21,6,-8,-4,12%,-61*
NC(=O)C1CCN(c2nc(-c3cc4ccccc4o3)cs2)CC1,nt,23,-33*,-6,nt,nt
CC1=CC(C)(C)N=C(Nc2ccc(C)cc2)S1,5,4,-33*,-12,nt,-74*
